Data as given in publication PMC10726135, “HNF4α isoforms regulate the circadian balance between carbohydrate and lipid metabolism in the liver”.
The full ranking holds about 18,000 sequences; the median of “log2 normalized intensity” is about 0.39, and the highest 2% start at about 6.6. The sample as a whole holds a higher share of the highest values than the screen did.

Molecular target: T1, HNF4alpha2 (COS-7 nuclear extract) (Homo sapiens, UniProt P41235 1-474)
T1 sequence: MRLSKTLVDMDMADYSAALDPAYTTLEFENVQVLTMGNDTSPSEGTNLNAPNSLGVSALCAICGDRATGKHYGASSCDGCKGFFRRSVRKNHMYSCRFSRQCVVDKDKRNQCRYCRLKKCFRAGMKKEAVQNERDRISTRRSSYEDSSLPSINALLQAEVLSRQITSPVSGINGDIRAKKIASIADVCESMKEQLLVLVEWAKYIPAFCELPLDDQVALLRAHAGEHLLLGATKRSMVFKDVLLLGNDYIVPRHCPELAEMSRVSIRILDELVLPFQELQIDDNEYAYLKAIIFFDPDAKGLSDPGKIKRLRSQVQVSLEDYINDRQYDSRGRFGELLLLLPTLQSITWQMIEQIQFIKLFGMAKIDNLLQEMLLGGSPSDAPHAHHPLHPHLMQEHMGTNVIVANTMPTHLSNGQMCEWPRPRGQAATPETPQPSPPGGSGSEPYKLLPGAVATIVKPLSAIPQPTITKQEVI
Experiment: protein-binding microarray; COS-7 nuclear extract on double-stranded Agilent 4x180k PBM; binding buffer, salt, pH and temperature not given in the material; high values mean tight binding
Conditions: chain copies: 2; label: 3' end of strand 1 on the slide; dsDNA, one strand shown
Outline: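 COS-7 cells were transiently transfected by CaPO4 with an expression vector for a human HNF4α isoform, and nuclear extracts were prepared from them. The extracts were applied to a custom Agilent SurePrint G3 4x180k array of double-stranded ~60-nt oligonucleotides, with ~44,000 test sequences spotted in quadruplicate. An Agilent G2565CA scanner imaged bound HNF4α at 2-µm resolution. Binding signal is the background-corrected, normalized gProcessedSignal from Agilent software.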

First: ATCTAGGTGAGGGATGAGGACTTTGATCAGGCCTAGGGAGATTAGAGTATCGGTCGA
Second: GAATCTACAGAATTCTCATGGAGGACTTTGGCCTAGGGAGATTAGAGTATCGGTCGA
The binding signal of the first is higher: 6.01 log2 normalized intensity for the first, 2.77 log2 normalized intensity for the second.

Compared with “TCTGGGATGTTGGGAGGAGTGGACTTTGATGCCTAGGGAGATTAGAGTATCGGTCGA”, “GGGACTAGCCTTATCTCAGATGAGACTTTGGCCTAGGGAGATTAGAGTATCGGTCGA” is lower in binding signal: 5.99 log2 normalized intensity for the first, 1.7 log2 normalized intensity for the second.

Compared with “TAGCCTTATCTCAGATGAGACTTTGGACTTGCCTAGGGAGATTAGAGTATCGGTCGA”, “GATGTTGGGAGGAGTGGACTTTGATCTCAGGCCTAGGGAGATTAGAGTATCGGTCGA” is higher in binding signal: 7.96 log2 normalized intensity for the first, 8.9 log2 normalized intensity for the second.

Going from “GGGCTGAGGATGAGGACTTTGGTCTTATTAGCCTAGGGAGATTAGAGTATCGGTCGA” to “CAGATGGATTGATAGACTTATCTCAGCCTGGCCTAGGGAGATTAGAGTATCGGTCGA”, the binding signal falls from 3.74 log2 normalized intensity to -0.761 log2 normalized intensity.

Compared with “TACAGAATTCTCATGGAGGACTTTGGCCTTGCCTAGGGAGATTAGAGTATCGGTCGA”, “TCAGATGAGACTTTGGACTTTTGAACTAAGGCCTAGGGAGATTAGAGTATCGGTCGA” is lower in binding signal: 7.11 log2 normalized intensity for the first, 6.42 log2 normalized intensity for the second.

Going from “AATTCTCATGGAGGACTTTGGCCTTTTGTGGCCTAGGGAGATTAGAGTATCGGTCGA” to “TTATCTCAGATGAGACTTTGGACTTTTGAAGCCTAGGGAGATTAGAGTATCGGTCGA”, the binding signal rises from 5.77 log2 normalized intensity to 7.12 log2 normalized intensity.

First: TCTTTGTTCAGAGGGCATGTTGAGTGGAATGCCTAGGGAGATTAGAGTATCGGTCGA
Second: TTACAACGCTGTTGTCTGTGACTGGGGTCAGCCTAGGGAGATTAGAGTATCGGTCGA
The binding signal of the first is lower: 2.13 log2 normalized intensity for the first, 3.66 log2 normalized intensity for the second.

First: GCCAACAACTAGGGCAAAGGTTAGCTTGGAGCCTAGGGAGATTAGAGTATCGGTCGA
Second: ACAGATGTAGACATTGGAATGCGGGCTCCAGCCTAGGGAGATTAGAGTATCGGTCGA
The binding signal of the first is higher: 4.27 log2 normalized intensity for the first, -0.394 log2 normalized intensity for the second.

Going from “TCGGAATGTCTGGGCAAAGGGGAGGTTATCGCCTAGGGAGATTAGAGTATCGGTCGA” to “AAGTGGTATCCTGCAGTCAGTCTGATTGGTGCCTAGGGAGATTAGAGTATCGGTCGA”, the binding signal rises from 0.29 log2 normalized intensity to 0.556 log2 normalized intensity.

Compared with “GAGGAGTGGCCATGATGCCATCTGGTGAAGGCCTAGGGAGATTAGAGTATCGGTCGA”, “TTGAACACCACAAGTTTGAACTGCACAGGCGCCTAGGGAGATTAGAGTATCGGTCGA” is higher in binding signal: -0.987 log2 normalized intensity for the first, -0.333 log2 normalized intensity for the second.

First: GTGAGGTCACAGTATTCATTCCCCTAGTATGCCTAGGGAGATTAGAGTATCGGTCGA
Second: TAGCTTTAGCCGGACTTTGTCCTTTGATTTGCCTAGGGAGATTAGAGTATCGGTCGA
The binding signal of the first is lower: 2.55 log2 normalized intensity for the first, 6.43 log2 normalized intensity for the second.

Going from “TCAGATAGCTTTAGCCGGACTTTGTCCTTTGCCTAGGGAGATTAGAGTATCGGTCGA” to “CTATCTCAGATAGCTTTAGCCGGACTTTGTGCCTAGGGAGATTAGAGTATCGGTCGA”, the binding signal falls from 7.78 log2 normalized intensity to 5.18 log2 normalized intensity.
